Results reported in PubChem BioAssay AID1159580 (chemical genetic matrix, 2015).
About 2,000 (36%) of roughly 5,500 compounds were called active. Roughly 18% stayed inconclusive and do not appear here. No stated cut-off is given here; in the data, active means normalized growth mostly below about 0.91 (no sharp cut-off); inconclusive means no clear call, values can overlap the other calls; inactive means mostly above about 0.92. Some of the results follow.

Assay: chemical genetic growth profiling, strain panel (AID 1159580);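 further: tested at 20 µM; growth read once vehicle control cultures reached saturation at 30 °C; 1 = growth at the plate median or of vehicle wells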
Conditions: growth OD

Measured: normalized growth

CCC(C)C(OC(C)=O)C(=O)OC1C(O)C2C3(C)C=CC(=O)C(C)(C)C3CC(OC(=O)C(O)C(C)C)C2(C)C23OC2CC(c2ccoc2)C13C (stereo unspecified)
inactive: S. cerevisiae deletion strains, locus YAL013W, strain DEP1, stronger effect = lower value 1.01 | S. cerevisiae deletion strains, locus YBR021W, strain FUR4, stronger effect = lower value 0.996 | S. cerevisiae deletion strains, locus YBR229C, strain ROT2, stronger effect = lower value 0.989 | S. cerevisiae deletion strains, locus YCL029C, strain bik1, stronger effect = lower value 0.978 | S. cerevisiae deletion strains, locus YDL035C, strain GPR1, stronger effect = lower value 0.976 | S. cerevisiae deletion strains, locus YDL074C, strain BRE1, stronger effect = lower value 1.02 | S. cerevisiae deletion strains, locus YDL101C, strain DUN1, stronger effect = lower value 1 | S. cerevisiae deletion strains, locus YDL134C, strain PPH21, stronger effect = lower value 1 | S. cerevisiae deletion strains, locus YDL185W, strain tfp1, stronger effect = lower value 0.988 | S. cerevisiae deletion strains, locus YDL192W, strain arf1, stronger effect = lower value 0.989 | S. cerevisiae deletion strains, locus YDR101C, strain arx1, stronger effect = lower value 0.991 | S. cerevisiae deletion strains, locus YDR150W, strain NUM1, stronger effect = lower value 1.01 | S. cerevisiae deletion strains, locus YDR162C, strain NBP2, stronger effect = lower value 1.02 | S. cerevisiae deletion strains, locus YDR318W, strain mcm21, stronger effect = lower value 0.966 | S. cerevisiae deletion strains, locus YDR388W, stronger effect = lower value 0.988 | S. cerevisiae deletion strains, locus YDR502C, strain sam2, stronger effect = lower value 1.02 | S. cerevisiae deletion strains, locus YEL061C, strain CIN8, stronger effect = lower value 1 | S. cerevisiae deletion strains, locus YER110C, stronger effect = lower value 0.992 | S. cerevisiae deletion strains, locus YER155C, strain BEM2, stronger effect = lower value 1 | S. cerevisiae deletion strains, locus YER167W, strain BCK2, stronger effect = lower value 0.982 | S. cerevisiae deletion strains, locus YGL078C, strain dbp3, stronger effect = lower value 1 | S. cerevisiae deletion strains, locus YGL086W, strain mad1, stronger effect = lower value 0.978 | S. cerevisiae deletion strains, locus YGL248W, strain PDE1, stronger effect = lower value 0.999 | S. cerevisiae deletion strains, locus YGR078C, strain PAC10, stronger effect = lower value 1.04 | S. cerevisiae deletion strains, locus YGR135W, strain pre9, stronger effect = lower value 1.02 | S. cerevisiae deletion strains, locus YGR229C, strain SMI1, stronger effect = lower value 1.02 | S. cerevisiae deletion strains, locus YGR252W, strain gcn5, stronger effect = lower value 0.946 | S. cerevisiae deletion strains, locus YHR030C, strain SLT2, stronger effect = lower value 0.994 | S. cerevisiae deletion strains, locus YHR079C, strain IRE1 (second series), stronger effect = lower value 1 | S. cerevisiae deletion strains, locus YHR094C, strain hxt1, stronger effect = lower value 0.988 | S. cerevisiae deletion strains, locus YHR129C, strain ARP1, stronger effect = lower value 1 | S. cerevisiae deletion strains, locus YHR200W, strain rpn10, stronger effect = lower value 0.987 | S. cerevisiae deletion strains, locus YIL066C, strain RNR3, stronger effect = lower value 0.994 | S. cerevisiae deletion strains, locus YIL073C, strain SPO22, stronger effect = lower value 0.902 | S. cerevisiae deletion strains, locus YIL125W, strain kgd1, stronger effect = lower value 0.986 | S. cerevisiae deletion strains, locus YIR030C, strain dcg1, stronger effect = lower value 0.988 | S. cerevisiae deletion strains, locus YJL095W, strain BCK1, stronger effect = lower value 1.05 | S. cerevisiae deletion strains, locus YJL134W, strain LCB3, stronger effect = lower value 0.997 | S. cerevisiae deletion strains, locus YJL168C, strain set2, stronger effect = lower value 0.992 | S. cerevisiae deletion strains, locus YJL187C, strain SWE1 (second series), stronger effect = lower value 1.01 | S. cerevisiae deletion strains, locus YJR043C, strain POL32, stronger effect = lower value 0.969 | S. cerevisiae deletion strains, locus YJR075W, strain HOC1, stronger effect = lower value 1.01 | S. cerevisiae deletion strains, locus YKL009W, strain mrt4, stronger effect = lower value 1.08 | S. cerevisiae deletion strains, locus YKL068W, stronger effect = lower value 1 | S. cerevisiae deletion strains, locus YKL085W, strain MDH1 (second series), stronger effect = lower value 1.04 | S. cerevisiae deletion strains, locus YKL085W, strain MDH1, stronger effect = lower value 1.04 | S. cerevisiae deletion strains, locus YKL190W, strain CNB1, stronger effect = lower value 0.998 | S. cerevisiae deletion strains, locus YKR001C, strain vps1, stronger effect = lower value 0.991 | S. cerevisiae deletion strains, locus YLR039C, strain RIC1, stronger effect = lower value 0.962 | S. cerevisiae deletion strains, locus YLR058C, strain SHM2, stronger effect = lower value 0.995 | S. cerevisiae deletion strains, locus YLR102C, strain apc9, stronger effect = lower value 0.982 | S. cerevisiae deletion strains, locus YLR262C, strain YPT6, stronger effect = lower value 0.973 | S. cerevisiae deletion strains, locus YLR268W, strain sec22, stronger effect = lower value 1.02 | S. cerevisiae deletion strains, locus YLR330W, strain CHS5, stronger effect = lower value 0.996 | S. cerevisiae deletion strains, locus YLR342W, strain FKS1 (second series), stronger effect = lower value 0.987 | S. cerevisiae deletion strains, locus YLR371W, strain rom2, stronger effect = lower value 0.985 | S. cerevisiae deletion strains, locus YLR418C, strain cdc73, stronger effect = lower value 1 | S. cerevisiae deletion strains, locus YML016C, strain PPZ1, stronger effect = lower value 1 | S. cerevisiae deletion strains, locus YML032C, strain rad52, stronger effect = lower value 0.97 | S. cerevisiae deletion strains, locus YML124C, strain tub3, stronger effect = lower value 0.993 | S. cerevisiae deletion strains, locus YMR078C, strain ctf18, stronger effect = lower value 0.977 | S. cerevisiae deletion strains, locus YMR223W, strain ubp8, stronger effect = lower value 0.983 | S. cerevisiae deletion strains, locus YMR263W, strain SAP30, stronger effect = lower value 1.04 | S. cerevisiae deletion strains, locus YMR307W, strain GAS1, stronger effect = lower value 0.912 | S. cerevisiae deletion strains, locus YNL067W, strain RPL9B, stronger effect = lower value 1.03 | S. cerevisiae deletion strains, locus YNL128W, strain TEP1, stronger effect = lower value 1.01 | S. cerevisiae deletion strains, locus YNL153C, strain GIM3, stronger effect = lower value 1.05 | S. cerevisiae deletion strains, locus YNL233W, strain BNI4, stronger effect = lower value 1.03 | S. cerevisiae deletion strains, locus YNL250W, strain rad50, stronger effect = lower value 0.992 | S. cerevisiae deletion strains, locus YNL271C, strain bni1, stronger effect = lower value 0.993 | S. cerevisiae deletion strains, locus YNL298W, strain CLA4, stronger effect = lower value 0.99 | S. cerevisiae deletion strains, locus YNL307C, strain MCK1, stronger effect = lower value 0.979 | S. cerevisiae deletion strains, locus YNL322C, strain KRE1, stronger effect = lower value 0.999 | S. cerevisiae deletion strains, locus YNR052C, strain pop2, stronger effect = lower value 0.988 | S. cerevisiae deletion strains, locus YOL006C, strain TOP1, stronger effect = lower value 0.949 | S. cerevisiae deletion strains, locus YOL012C, strain htz1 2.38 | S. cerevisiae deletion strains, locus YOL147C, strain pex11, stronger effect = lower value 0.999 | S. cerevisiae deletion strains, locus YOR061W, strain CKA2, stronger effect = lower value 1 | S. cerevisiae deletion strains, locus YOR069W, strain VPS5, stronger effect = lower value 0.978 | S. cerevisiae deletion strains, locus YOR136W, strain idh2, stronger effect = lower value 0.979 | S. cerevisiae deletion strains, locus YOR144C, strain elg1, stronger effect = lower value 1 | S. cerevisiae deletion strains, locus YOR184W, strain ser1, stronger effect = lower value 0.946 | S. cerevisiae deletion strains, locus YOR316C, strain cot1, stronger effect = lower value 0.996 | S. cerevisiae deletion strains, locus YPL055C, strain LGE1, stronger effect = lower value 1.05 | S. cerevisiae deletion strains, locus YPL241C, strain CIN2, stronger effect = lower value 1 | S. cerevisiae deletion strains, locus YPR119W, strain clb2, stronger effect = lower value 0.993 | S. cerevisiae deletion strains, locus YPR141C, strain kar3, stronger effect = lower value 0.99 | S. cerevisiae deletion strains, locus YPR163C, strain tif3, stronger effect = lower value 0.986 | S. cerevisiae deletion strains, locus YPR167C, strain met16, stronger effect = lower value 0.99 | S. cerevisiae deletion strains, strain wtn01, stronger effect = lower value 1 | S. cerevisiae strains, strain wild type, stronger effect = lower value 0.985
